An excerpt weighted towards active compounds, which were near 6% of everything screened.
D3 ag: D3 dopamine receptor (human) agonism. P35462. D3R DiscoveRx beta-arrestin cells, luminescence, 90 min. max activation, %. 410,000 compounds, 0.58% hits; in the data active = max activation above about 30%
Target sequence (P35462 whole entry, looked up): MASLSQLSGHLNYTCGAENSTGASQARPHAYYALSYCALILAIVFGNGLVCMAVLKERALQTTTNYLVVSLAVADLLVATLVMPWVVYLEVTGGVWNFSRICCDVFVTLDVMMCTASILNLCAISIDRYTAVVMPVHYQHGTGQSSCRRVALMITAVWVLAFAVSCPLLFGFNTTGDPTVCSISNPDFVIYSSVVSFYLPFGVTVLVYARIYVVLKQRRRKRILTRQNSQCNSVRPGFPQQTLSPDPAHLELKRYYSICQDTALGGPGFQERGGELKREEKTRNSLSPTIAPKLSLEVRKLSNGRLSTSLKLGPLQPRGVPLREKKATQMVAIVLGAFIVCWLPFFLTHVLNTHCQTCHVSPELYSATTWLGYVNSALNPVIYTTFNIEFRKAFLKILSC
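Agonist-mode cell screen: cells plated at 1500/well and incubated overnight at 37 °C, then exposed to library compounds for 90 min at 37 °C. Detection reagent was added for 30–60 min at room temperature, and luminescence was read.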
D1 ag: agonists of human D1 dopamine receptor. 360,000 compounds, 1% hits. activation, % at 2 µM. HEK293 T-REx D1 cells, calcium flux, agonist mode. P21728. AID 504660; in the data active = activation above about 30%
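Agonism was scored from calcium flux recorded over 180 s (1 read/s) after pintool compound addition, following a 10-cycle baseline. Cells were inducible force-coupled HEK293 TREx D1, plated overnight at 30 C and loaded with no-wash calcium dye.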
D1 antagonist: blocks dopamine activation of the human D1 receptor; P21728; HEK293 TREx D1 cells, calcium flux, dopamine EC80; stronger effect = lower value; activity change, negative = inhibition, % at 10 µM; 360,000 compounds, 3.2% hits; in the data active = activity change below about -30%
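Inducible Hek293 Trex D1 cells (tetracycline, overnight, 30 C). Calcium dye 30–90 min RT. Antagonist mode: EC80 dopamine added after 180 s compound read.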
D1 PAM: enhances dopamine response at the human D1 receptor; P21728; HEK293 TREx D1 cells, calcium flux, dopamine EC20 potentiation; potentiation, % at 10 µM; 360,000 compounds, 0.036% hits; in the data active = potentiation above about 30%
D3 antag: antagonists of human D3 dopamine receptor; D3R cells, DiscoveRx beta-arrestin luminescence, antagonist mode; stronger effect = lower value; max response, negative = inhibition, %; 360,000 compounds, 2.5% hits; AID 652054; in the data active = max response below about -50%; inconclusive = no clear call, values can overlap the other calls
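Cells plated overnight at 1500 cells/well, then exposed to library compounds with dopamine controls for 90 minutes at 37 degrees C. DiscoveRx reagent added for 30–60 minutes at room temperature; luminescence read, quantitative HTS format.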
Numbers stand for hits; n = inactive; u = inconclusive; x = no result given.

SMILES | D3 ag | D1 ag | D1 antagonist | D1 PAM | D3 antag
CCOC(=O)c1ccccc1NC(=O)CCc1nc(-c2ccc(C)cc2)no1 | n | n | n | n | x
CCOC(=O)c1cnc2ccc(Cl)cc2c1Nc1ccc(N2CCOCC2)cc1 | n | n | n | n | x
Cc1cc(NC(=O)Nc2nc3c(s2)CCCCCC3)ccc1Br | n | n | n | n | x
Cn1c(=O)oc2cc(S(=O)(=O)NCCN3CCCCCC3)ccc21 | n | n | n | n | n
O=C1CC(c2nc3ccccc3n2CCCCOc2ccccc2)CN1c1ccccc1Cl (stereo not drawn) | n | n | n | n | x
CCC(=O)NC(c1cccc(C)c1)c1cc(Cl)c2cccnc2c1O (stereo not drawn) | x | n | n | n | x
COc1ccc(OCCOC(=O)c2cc(S(=O)(=O)N3CCOCC3)c(Cl)cc2Cl)cc1 | n | n | n | n | n
Cc1nc(SCC(=O)c2ccc(Cl)cc2)c([N+](=O)[O-])[nH]1 | n | n | -39.8 | n | -66.3
Cc1ccc(N2CC(NS(=O)(=O)c3cccnc3)CC2=O)cc1C (stereo not drawn) | n | n | n | n | n
Cc1ccccc1C(=O)NC1CCN(CC(=O)Nc2ccccc2Cl)CC1 | n | n | n | n | n
NC(=O)c1cccn1Cc1cccc(Cl)c1 | n | n | n | n | n
COc1ccc(C2(CNC(C)=O)CCOCC2)cc1OC | n | n | -35 | x | n
CCN(CC)c1ccc2cc(S(=O)(=O)c3ccc(Cl)cc3)c(=O)oc2c1 | n | 272 | n | n | n
Cc1ccc(S(=O)(=O)NCCCC(=O)O)cc1 | n | n | -32 | n | n
Cc1ccc2oc(C(=O)NCc3ccc(S(N)(=O)=O)cc3)cc(=O)c2c1 | n | n | n | n | n
O=C(N/N=C/c1ccco1)c1cc(-c2ccc3ccccc3c2)n[nH]1 | n | n | n | 43 | -75
CC[C@@H]([C@H](C)O)n1ncn(-c2ccc(N3CCN(c4ccc(OC[C@@H]5CO[C@@](Cn6cncn6)(c6ccc(F)cc6F)C5)cc4)CC3)cc2)c1=O | n | x | x | x | x
Cc1oc(-c2ccc(C(=O)NCc3ccc(Cl)cc3)cc2)nc1CS(=O)(=O)c1ccccc1 | n | n | n | n | x
Cc1ccccc1NC(=O)CN1CCN(C(=O)c2ccco2)CC1 | n | n | n | n | n
CC(C)C(NS(=O)(=O)c1ccc2c(c1)oc(=O)n2C)C(=O)NCc1ccccc1 (stereo not drawn) | n | n | n | n | x
C=CCn1c(=O)c2ccc(C(=O)NCc3ccccc3)cc2n(Cc2ccc(C)cc2)c1=O | n | n | -30 | n | n
N#CN1CCC(NS(=O)(=O)c2ccc(F)cc2)C1 (stereo not drawn) | x | n | n | n | x
CCOC(=O)COc1ccc(CC)cc1C(=O)c1ccn2nc(-c3ccc(Cl)cc3)cc2n1 | n | n | n | n | x
N#Cc1cc2c(nc1SCc1ccc(Cl)cc1)CCCC2 | n | n | n | n | -64
O=C(Nc1ccc(Cl)cc1)Nc1nc(-c2sccc2Br)cs1 | n | n | n | n | n
SMILES | D3 ag | D1 ag | D1 antagonist | D1 PAM | D3 antag
C(=C\c1ccccc1)/CN1CCN(C(CCc2ccccc2)c2nnnn2C2CCCC2)CC1 (stereo not drawn) | n | x | x | x | -115.6
COc1cc(C(=O)OCCCN2CCCN(CCCOC(=O)c3cc(OC)c(OC)c(OC)c3)CC2)cc(OC)c1OC | n | x | x | x | -92
COc1ccc(C(c2c(O)cc(C)n(Cc3ccco3)c2=O)N2CCN(c3ccccc3)CC2)cc1 (stereo not drawn) | n | n | n | n | x
COc1ccc(-c2noc(CSc3nnc(-c4ccccc4)n3C)n2)cc1 | n | n | n | n | n
Cc1ccc(NC(=O)COC(=O)CCc2ccc(S(=O)(=O)N3CCOCC3)cc2)cc1F | n | n | -30.7 | n | n
CCCC(c1nnnn1CC1CCCO1)N1CCN(c2ccccc2)CC1 (stereo not drawn) | n | n | n | n | n
C=CCN1CCN(C(c2ccccc2)c2nnnn2CCC(C)C)CC1 (stereo not drawn) | n | n | n | n | -82
O=C(CNC(=O)c1ccc(F)cc1)c1ccc(Cl)cc1 | n | n | -33 | n | n
Cc1ccc(CN2CCN(Cc3ccccc3)C(CCO)C2)s1 (stereo not drawn) | n | n | n | n | -53
COc1ccc(Br)cc1S(=O)(=O)NCc1ccccn1 | n | n | n | n | n
Cc1ccccc1N=Nc1ccc(O)c2ncccc12 | n | n | n | n | -117
CCCCN(CC)C(=O)CSc1nc2n[nH]c(C)c2c(=N)n1-c1cccc(Cl)c1 | n | n | n | n | x
Cc1cn2c(=O)c(S(=O)(=O)NCCc3ccccc3)c(C)nc2s1 | n | n | n | n | x
O=C(NCc1ccc(F)cc1)C1CCCN(S(=O)(=O)c2ccc(Br)s2)C1 (stereo not drawn) | n | n | n | n | n
CCC(C)(Oc1ccc(C2(c3ccc(OC(C)(CC)C(=O)O)cc3)CCCCC2)cc1)C(=O)O (stereo not drawn) | n | x | x | x | x
Cc1ccccc1N1CCN(Cc2c(C#N)c3ccccc3n2C)CC1 | n | n | n | n | -57
COc1ccc(N2CCN(CCCNC(=O)c3cnn(-c4ccc(F)cc4)c3-n3cccc3)CC2)cc1 | n | 41.4 | n | n | x
COc1ccc(C(=O)N2CCCC(Nc3ccc(F)c(F)c3)C2)c(OC)n1 (stereo not drawn) | n | n | -35 | n | n
CC(=O)c1c(N2CCN(c3ccccc3)CC2)nc(=S)n(-c2ccccc2)c1C | n | n | n | n | -53
CCCOc1ccc(C2C3=C(Nc4nc(N)[nH]c(=O)c42)c2ccccc2C3=O)cc1 (stereo not drawn) | n | n | n | n | -55
COc1ccc(NC(=O)CCN2CCN(S(=O)(=O)c3cc(Cl)ccc3Cl)CC2)cc1 | n | n | n | n | n
Cc1cccc(CCNC(=O)c2sc3nc4n(c(=O)c3c2C)CCCC4)c1 | n | 32 | n | n | x
CCOC(=O)C1CCN(C(c2ccccc2OC)c2c(O)cc(C)n(CCOC)c2=O)CC1 (stereo not drawn) | n | n | n | n | x
COc1ccc(NC(=O)Nc2cc(C(=O)NCc3ccc(C)cc3)ccc2N2CCCC2)cc1 | n | n | n | n | x
COc1cccc(CCNc2ncnc3c2nnn3C)c1 | n | n | x | n | x
Cc1ccc(C(=O)NNC(=S)Nc2cccc3ccccc23)s1 | n | n | -37.0 | n | -94.6
O=C(Nc1ccc(F)cc1)Nc1nnc(-c2ccncc2)s1 | n | n | n | n | n
COc1ccc(NC(=O)c2cccc(N3C(=O)C4C5CCC(C5)C4C3=O)c2)cc1 (stereo not drawn) | n | n | -80 | n | n
Oc1cc2c(cc1CN1CCN(c3ncccn3)CC1)OCO2 | 42 | n | n | n | n

Screens as filed in PubChem.
